# Compounds with a hit are over-represented: about 2.9% of the library has one in this group of screens.
# KLK7 zymogen act: activates the human kallikrein-7 zymogen | P49862 | purified proKLK7, EDANS-DABCYL substrate fluorescence; 100% is mature enzyme control, 0% vehicle | activation, % at 7 µM | 370,000 tested, 0.9% active | AID 652039;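 active = activation above the mean of all tested compounds plus 3 SD, computed per campaign excluding outliers beyond control limits, cut at about 13% in these data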
# Target sequence (P49862 whole entry, looked up): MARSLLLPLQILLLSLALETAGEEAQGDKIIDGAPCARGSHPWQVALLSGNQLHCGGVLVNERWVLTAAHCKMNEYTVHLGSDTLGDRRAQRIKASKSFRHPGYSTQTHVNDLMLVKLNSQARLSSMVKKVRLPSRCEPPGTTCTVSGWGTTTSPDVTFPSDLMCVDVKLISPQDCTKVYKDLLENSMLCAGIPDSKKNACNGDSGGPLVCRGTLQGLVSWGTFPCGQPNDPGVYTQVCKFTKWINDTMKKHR
# ADAM17 inh: inhibits human ADAM17; AID 720648; recombinant ADAM17, EDANS/DABCYL FRET peptide cleavage; P78536; inhibition, % at 6.95 µM; 370,000 tested, 0.83% active;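 active = inhibition above the mean of compounds lying between control limits plus 3 SD, set per campaign, cut at about 8.5% in these data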;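 also: 0% = DMSO-only wells as the low control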
# ADAM10 inh: ADAM10 inhibition, QFRET primary screen | 370,000 tested, 0.62% active | recombinant ADAM10, EDANS/DABCYL FRET peptide cleavage, 3 h | inhibition, % at 7 µM | AID 720582;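 active = inhibition above a per-campaign cutoff equal to the mean of compounds falling between control-based bounds plus 3 SD, cut at about 20% in these data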;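 also: 0% = DMSO wells while the 100% control is not disclosed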
# PLC-beta3 inh: PLC-beta3 (human) inhibition, primary screen; Q01970; 370,000 tested, 0.18% active; Purified PLC-beta3, fluorogenic substrate, fluorescence; inhibition, % at 12.2 µM; in the data active = inhibition above about 11%;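 also: 0% = median of compound wells on plate and 100% = full blocker control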
# PLCg1 inh: PLC-gamma1 (human) inhibition, primary screen. P19174. purified PLC-gamma1, fluorogenic substrate, fluorescence. inhibition, % at 12.2 µM. 370,000 tested, 0.84% active; in the data active = inhibition above about 9.5%
# KLK7 act conf: confirmation of human kallikrein-7 zymogen activators. 3,200 tested, 68% active. purified proKLK7, EDANS-DABCYL substrate fluorescence; scaled: vehicle 0, mature enzyme 100. shares compounds with KLK7 zymogen act. activation, % at 7 µM. AID 686949;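 active = activation, as change over the incubation, above the mean of all tested compounds plus 3 SD, cut at about 13% in these data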
# EDANS interfere: fluorescence interference counter-screen for KLK7 activators; activation, % at 7 µM; 3,200 tested, 80% active; EDANS-DABCYL substrate fluorescence interference, no enzyme, 4 h; solvent 0%, active enzyme control 100%; AID 686952; shares compounds with KLK7 zymogen act;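 active = activation above the all-compound mean plus 3 SD, ignoring values outside control-based bounds, cut at about 4.8% in these data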;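 also: value is the 4 h activation minus the activation read at time zero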
# K7 EDANS ctr: optically interferes with EDANS-DABCYL fluorescence, kallikrein-7 activator counter-screen. EC50, µM. 250 tested, 20% active. shares compounds with KLK7 zymogen act. EDANS-DABCYL peptide fluorescence interference, no enzyme. AID 720493;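 active = compounds that raise the fluorescence signal in this interference counterscreen, with EC50 at or below 10 µM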;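 also: intact quenched peptide substrate alone read at 355 nm excitation and 520 nm emission; signal is fluorescence gain from T0 to T4 after four hours at room temperature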
# Starred values were filed as active, the others as inactive; i = inactive; · = no result shown.
SMILES,KLK7 zymogen act,ADAM17 inh,ADAM10 inh,PLC-beta3 inh,PLCg1 inh,KLK7 act conf,EDANS interfere,others
CCOC(=O)c1cc(C(=O)OCC)c2ccccn2c1=O,55.4*,i,i,i,i,57.2*,67.6*,
Cc1cc(NC(=O)COC(=O)c2ccc(OC(F)(F)F)cc2)no1,-0.5,-3.8,-14.3,-5.3,2.8,·,·,
CN(C)c1ccc(C(=O)N2CCN(c3cc(C(F)(F)F)nc4ccccc34)CC2)cc1,-0.3,-1.2,-6.0,-8.3,-0.9,·,·,
CC(C)c1ccc(/C=C/C2=NNC(=O)CC2)cc1,-0.5,-1.8,-2.7,7.0,0.4,·,·,
O=C1c2ccccc2NC2(CCCC2)N1NS(=O)(=O)c1ccccc1,36.8*,-75.5,-248.4,-145.5,-134.5,31.0*,28.0*,
COc1ccc(OCC(=O)Nc2cc(-c3nn4c(C)nnc4s3)ccc2C)cc1,0.4,3.7,2.7,7.8,1.4,·,·,
COCCOC(=O)C1=C(C)NC2=C(C(=O)CC(C)(C)C2)C1c1cccnc1 (stereo not given),18.0*,-214.6,i,i,-374.7,38.6*,34.3*,
COc1cc(CNCc2ccccc2)cc(Cl)c1OC,0.4,0.4,0.6,-1.2,1.3,·,·,
Cc1c(C)c2c(OCC(=O)NCC(=O)NCC(=O)O)cc3c(c2oc1=O)CCC(C)(C)O3,57.1*,i,i,i,i,78.9*,79.3*,
Nc1nc2nccc(-c3ccco3)n2n1,17.4*,i,i,-465.3,-437.8,15.2*,26.7*,
O=C1c2ccccc2C(=O)N1CCc1c(-c2[nH]c3ccccc3c2CCN2C(=O)c3ccccc3C2=O)[nH]c2ccccc12,-1.0,-2.6,-14.4,1.1,-1.7,·,·,
O=C(CCCN1C(=O)c2ccccc2C1=O)Oc1ccc(F)cc1,0.1,-3.2,-1.2,0.6,2.2,·,·,
Cc1cc(=O)n2c(n1)SCOC2,0.6,-1.9,-3.3,-0.1,2.1,·,·,
O=c1oc2cc(O)ccc2cc1S(=O)(=O)c1ccccc1,37.8*,i,i,i,i,72.8*,66.6*,
Cc1nc(Cl)c2c(n1)NC1=C(O2)C(=O)CCC1,21.7*,-48.3,-136.9,i,i,18.2*,22.4*,
CCC(C)Oc1nc2ccccc2nc1NS(=O)(=O)c1ccccc1 (stereo not given),1.4,-3.2,-1.1,0.0,-0.2,·,·,
O=C(CCn1nc(-c2ccc(Cl)cc2)c2ccccc2c1=O)Nc1cccnc1,0.6,-1.2,0.8,-2.5,2.1,·,·,
O=C(O)CCN1c2cccc3cccc(c23)S1(=O)=O,15.6*,-87.1,-247.6,-468.4,-336.9,18.7*,11.3*,K7 EDANS ctr=>69.5
COc1ccc(NS(=O)(=O)c2ccc(O)c(NC(=O)c3ccc(S(=O)(=O)N4CCCC4)cc3)c2)cc1,-0.1,-0.4,17.5,-10.3,4.2,·,·,
C=CCN(c1ccc(C(=O)NCCN2CCOCC2)cc1)S(C)(=O)=O,0.1,-1.8,1.4,-2.6,2.0,·,·,
O=C1CC(c2ccccc2)=NO1,0.3,-0.5,-1.9,-3.1,-0.6,·,·,
Cc1ccc(-c2nc3ncccn3c2NC(=O)Nc2ccc(F)cc2)cc1,12.6*,-148.6,i,i,i,-12.5,-6.5,
COc1cc(C(=O)Nc2cc(-c3cn4cccnc4n3)ccc2C)cc(OC)c1OC,47.3*,i,i,i,i,-11.8,-19.7,
O=C(COc1ncnc2ccccc12)N1CCN(c2ccccc2)CC1,-0.1,-2.8,-2.8,1.2,0.6,·,·,
Cc1c(C)c2c(OCC(=O)O)cc3c(c2oc1=O)CCC(C)(C)O3,33.2*,i,i,i,i,60.7*,72.7*,
